This note sets out measurements from PubChem BioAssay (NCATS).

Assay [1] is described as follows: qHTS assay for measurement of the activity of small molecule inhibitors on Zika virus induced Caspase-3 activity in human iPSC derived neural progenitor cells (hNPCs) (AID 1224857). Also: nearly all actives have a fitted effect of over 65% in size. Summed up: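 After overnight (16–20 h) culture at 350 cells/well, hNPCs get compound, then ZIKV 2 FFU/cell one hour later. Six hours on, Caspase-Glo 3/7 is added and luminescence measured.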

Assay [2] is described as follows: qHTS assay for measurement of the activity of small molecule inhibitors on Zika virus induced Caspase-3 activity in human astrocytoma cells (AID 1224859). In a few lines: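 Inhibition of Zika-induced caspase-3/7 activity: SNB-19 cells, 1 h compound pretreatment, ZIKV 2 FFU/cell for 6 h at 37 C, Caspase-Glo luminescence read-out.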
Assay [3] in a line: qHTS Screen of the MIPE 4.0 Collection Against Ewings Sarcoma (RDES) (AID 1259252). Also: nearly all actives have a fitted effect of over 35% in size. Also: potency is read from the fitted curve at half-maximal effect. Summed up:
(§1)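 Cells plated in serum-containing RPMI (5% FBS) and treated with compound dilutions for 48 h. Readout luminescent viability; normalization relied on vehicle (no inhibition) and media-only columns (full inhibition).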

Assay [4] can be described thus: qHTS Screen of the MIPE 4.0 Collection Against Ewings Sarcoma (TC71) (AID 1259253). Also: nearly all actives have a fitted effect of over 40% in size. Also: potency is read from the fitted curve at half-maximal effect. Summed up: as §1
A short description of assay [5]: qHTS Screen of the MIPE 4.0 Collection Against Ewings Sarcoma (EW8) (AID 1259255). Also: nearly all actives have a fitted effect of over 35% in size. Also: potency is read from the fitted curve at half-maximal effect. Summed up:
as §1

Assay [6] in a line: qHTS Screen of the MIPE 4.0 Collection Against Ewings Sarcoma (TC32) (AID 1259256). Also: nearly all actives have a fitted effect of over 45% in size. Also: potency is read from the fitted curve at half-maximal effect. In a few lines: as §1
Assay [7] can be described thus: Identifying Small Molecule Inhibitors of Pancreatic Cancer Stem Cells (SN12C, Adherent) (AID 1259358).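 Also: cell survival measured after 48 h of compound exposure.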 Also: potency is read from the fitted curve at half-maximal effect. In a few lines: (§2)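 Pre-formed 14-day tumor spheroids or adherent cells dosed and incubated 48 h, 37C, 5% CO2. Viability assessed by CellTiter-Glo.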
The nature of assay [8]: P-glycoprotein substrates identified in KB-8-5-11 adenocarcinoma cell line, qHTS therapeutic library screen (AID 1346987). Also: nearly all actives have a fitted effect of over 65% in size. Also: potency is read from the fitted curve at half-maximal effect. In a few lines:
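Human cervical adenocarcinoma KB-8-5-11 cells, selected in colchicine to over-express P-gp and assayed without it, were exposed for 72 h to titrated compounds. An ATP-based luminescent viability signal gave AC50.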

The nature of assay [9]: Identifying Small Molecule Inhibitors of Pancreatic Cancer Stem Cells (Panc1, Spheroid) (AID 1259359).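 Also: potency is read from the fitted curve at half-maximal effect; compound exposure lasted 48 h before reading.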 In a few lines:
(§3)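 Endpoint: ATP-based luminescence, 48 h drug exposure. Bortezomib at 9.2 uM final as full-kill control; DMSO vehicle as negative control; activity normalized between vehicle and cell-free wells.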

A short description of assay [10]: Identifying Small Molecule Inhibitors of Pancreatic Cancer Stem Cells (SN12C, Spheroid) (AID 1259360). Also: potency is read from the fitted curve at half-maximal effect. The note with it: Potency: SN12C spheroid viability. In a few lines: as §3
Assay [11] is described as follows: Identifying Small Molecule Inhibitors of Pancreatic Cancer Stem Cells (A278, Adherent) (AID 1259361).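 Also: viability read after 48 h compound exposure; nearly all actives have a fitted effect of over 35% in size.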 Summed up:
as §2

A short description of assay [12]: Identifying Small Molecule Inhibitors of Pancreatic Cancer Stem Cells (Panc1, Adherent) (AID 1259362). Also: potency is read from the fitted curve at half-maximal effect. The note with it: Potency: viability. In a few lines:
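Viability is scored by CellTiter-Glo luminescence 48 h after dosing, expressed as percent activity against vehicle and no-cell references. Spheroid formats rely on cells cultured 14 days in stem cell media beforehand.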

Assay [13] is described as follows: NS1 protein of Zika virus - qHTS assay to identify small molecule inhibitors in human HEK 293 cells (AID 1347053). Also: nearly all actives have a fitted effect of over 55% in size. Also: potency is read from the fitted curve at half-maximal effect. In a few lines:
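In this cell-based screen, HEK 293 cultures received compound for one hour before Zika MR766 at MOI = 0.5. NS1 was quantified 24 hours later by TR-FRET, normalized to virus-free wells and infected wells.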

A short description of assay [14]: P-glycoprotein substrates identified in KB-3-1 adenocarcinoma cell line, qHTS therapeutic library screen (AID 1346986).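 Also: potency is read from the fitted curve at half-maximal effect; potency is for cytotoxicity meaning loss of cell viability; nearly all actives have a fitted effect of over 60% in size.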 Summed up:
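Dose-response cytotoxicity, KB-3-1 vs P-gp-high KB-8-5-11, no colchicine in assay medium. Read: CellTiter-Glo at 72 h.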

Several values for one entry are separate records, joined by “and”; a condition that tells them apart may be missing. Equal values may be shown once. Records with an inconclusive call do not appear. Activity calls are given as the source filed them. Calls follow the shape of the dose curve; as a rule, active = well fitted curve in the direction sought with a large enough effect; inconclusive = small, poorly fitted or top-dose-only effect, or another doubt; inactive = no such curve, though single readings can be large; an effect the other way counts as inactive or inconclusive.

With `CCN1CCN(Cc2ccc(-c3cc4c(N[C@H](C)c5ccccc5)ncnc4[nH]3)cc2)CC1`, the Potency entry in assay [1], in assay [2], in [3] and in assay [8] was “inactive” each time. In addition, the Potency is 0.0053 µM (active) in assay [4], 0.0332 µM (active) in assay [5], 0.0148 µM (active) in assay [6] and 23.5 µM (active) in [7].

Consider `C=CCn1c(=O)c2cnc(Nc3ccc(N4CCN(C)CC4)cc3)nc2n1-c1cccc(C(C)(C)O)n1`, for which the Potency entry in [1] and in [2] was “inactive” each time. The Potency in assay [3] is 0.264 µM (active); in assay [4] it was 0.332 µM (active); in assay [5], 0.0833 µM (active); in assay [6], 0.372 µM (active); in assay [9], 0.418 µM (active); in assay [10], 1.66 µM (active). Further, the Potency in assay [12] is 0.59 µM (active); in assay [8], 3.72 µM (active) and 5.8 µM (active); in [13], 0.418 µM (active). For the same compound, the IC50 (viability decrease) in [11] is 0.59 µM (active).

Take `COc1cc2c(Oc3ccc4[nH]c(C)cc4c3F)ncnc2cc1OCCCN1CCCC1`: the Potency entry in assay [1], in assay [2] and in assay [13] was “inactive” throughout. Further, the Potency in assay [3] is 23.5 µM (active); in assay [4] it was 23.5 µM (active); in [5], 23.5 µM (active); in assay [6], 16.6 µM (active); in assay [7], 2.35 µM (active); in assay [14], 23.1 µM (active). In addition, the Potency in assay [8] is 23.5 µM (active) and 18.4 µM (active). Besides, the IC50 (viability decrease) in assay [11] is 16.6 µM (active).

For the compound `C[C@@H]1CN(CC(=O)Nc2ccc3c(c2)Cc2cccc(-c4cc(=O)cc(N5CCOCC5)o4)c2S3)C[C@H](C)O1`, the Potency result in [1], in assay [2], in assay [7] and in assay [8] was “inactive” throughout. Further, the Potency in assay [3] was 23.5 µM (active); in assay [4], 20.9 µM (active); in assay [5] it was 23.5 µM (active); in assay [6] it was 18.7 µM (active); in assay [13] it was 18.7 µM (active).

For `CCN1CCN(CC(=O)Nc2ccc(-c3cccc4c(=O)cc(N5CCOCC5)oc34)c3sc4ccccc4c23)CC1`, the Potency result in assay [1], in assay [2] and in assay [13] was “inactive” each time. In addition, the Potency in [3] is 8.33 µM (active); in assay [4], 6.62 µM (active); in [5], 16.6 µM (active); in assay [6], 1.32 µM (active); in assay [9], 16.6 µM (active); in assay [10] it was 14.8 µM (active). The Potency was 23.5 µM (active) in assay [12], 1.88 µM (active) in assay [14] and 2.96 µM (active) in assay [8]. Besides, in [11], the IC50 (viability decrease) is 4.18 µM (active).

For the compound `O=C(O)[C@H](Cc1c[nH]c2ccccc12)N1C(=O)c2ccccc2C1=O`, the Potency result in assay [1], in [2], in assay [3], in assay [4], in assay [5] and in assay [6] was “inactive” in each case. Further, the Potency entry in assay [7], in assay [10], in assay [12], in [8] and in [13] was “inactive” in each case.

As to `CC=C1NC(=O)[C@H]2CSSCCC=C[C@H](CC(=O)N[C@H](C(C)C)C(=O)N2)OC(=O)[C@H](C(C)C)NC1=O`, the Potency result in assay [1] and in assay [2] was “inactive” in each case. Further, the Potency is 0.0148 µM (active) in [3]; 0.0209 µM (active) in assay [4]; 0.0187 µM (active) in [5]; 0.0148 µM (active) in assay [6]; 0.0053 µM (active) in [7]; 0.0053 µM (active) in [10]. The Potency in [8] is 8.33 µM (active); in [13], 4.18 µM (active). The IC50 (viability decrease) in [11] was 0.0053 µM (active).

Turning to `COc1ccc(OC)c(-c2nnc3ccc(-c4ccc(OC)c(O[C@@H]5CCOC5)c4)nn23)c1`, the Potency entry in assay [1] and in assay [2] was “inactive” in each case. For the same compound, the Potency in [3] is 16.6 µM (active); in [4], 16.6 µM (active); in [5] it was 11.8 µM (active); in assay [6] it was 16.6 µM (active); in [7], 20.9 µM (active); in assay [10], 18.7 µM (active). Besides, the Potency is 4.61 µM (active) in assay [8] and 9.35 µM (active) in [13]. The IC50 (viability decrease) in assay [11] is 5.9 µM (active).

Turning to `Cc1[nH]c2ccccc2c1CCNCc1ccc(C=CC(=O)NO)cc1`, the Potency entry in assay [1] and in [2] was “inactive” throughout. Moreover, the Potency in assay [3] was 0.0935 µM (active); in assay [4], 0.0833 µM (active); in assay [5], 0.0935 µM (active); in assay [6], 0.0469 µM (active); in [7], 0.235 µM (active); in assay [9], 0.59 µM (active). The Potency in assay [12] was 0.148 µM (active); in assay [8], 0.935 µM (active). Moreover, the IC50 (viability decrease) in [11] was 0.118 µM (active).

For `COc1cc2ncn(-c3cc(OCc4ccccc4C(F)(F)F)c(C(N)=O)s3)c2cc1OC`, the Potency entry in assay [1], in assay [2] and in [10] was “inactive” in each case. Besides, the Potency in assay [3] was 4.18 µM (active); in assay [4], 1.48 µM (active); in assay [5], 1.32 µM (active); in [6], 1.32 µM (active); in assay [7] it was 1.05 µM (active); in assay [8] it was 0.935 µM (active). Further, in assay [11], the IC50 (viability decrease) is 1.48 µM (active).

`CC(C)(C)OC(=O)Nc1ccc(-c2cc(C(=O)NCCCCCCC(=O)NO)no2)cc1`: the Potency entry in [1] and in assay [2] was “inactive” in each case. The Potency in assay [3] is 2.09 µM (active); in assay [4], 2.96 µM (active); in assay [5], 1.32 µM (active); in [6] it was 1.66 µM (active); in assay [7], 26.4 µM (active); in assay [10] it was 16.6 µM (active). The Potency was 8.33 µM (active) in [8] and 26.4 µM (active) in [13]. The IC50 (viability decrease) in [11] was 2.35 µM (active).

Regarding `Nc1nc(-c2nn(Cc3ccccc3F)c3ncccc23)nc(N)c1N1CCOCC1`, the Potency result in [1], in [2], in assay [3], in assay [4], in assay [5] and in assay [6] was “inactive” each time. The Potency entry in assay [7], in [10], in assay [8] and in assay [13] was “inactive” each time. For the same compound, the IC50 (viability decrease) result in assay [11] is “inactive”.

Turning to `CCN(CC)CCCCNc1ncc2cc(-c3cc(OC)cc(OC)c3)c(NC(=O)NC(C)(C)C)nc2n1`, the Potency entry in [1], in assay [2] and in [12] was “inactive” each time. Besides, the Potency in assay [3] is 20.9 µM (active); in [4], 16.6 µM (active); in [5], 18.7 µM (active); in assay [6], 16.6 µM (active); in [7], 14.8 µM (active); in assay [9], 18.7 µM (active). Besides, the Potency in assay [14] is 23.1 µM (active). Besides, the IC50 (viability decrease) in assay [11] was 5.26 µM (active).
